Most compounds without a hit are left out; they make up all but 13% or so of the library.
HCV inhibitor – HCV inhibition. Huh7.5.1 HCVcc-Cre infection, luciferase reporter, 44 h. Potency, µM (titrated, usually from 41.8 µM), actives largely listed as inhibitors. 340,000 tested, 3.4% active; active = well fitted inhibition curve with a large enough effect; inconclusive = small, poorly fitted or top-dose-only effect, or another doubt; inactive = no such curve, though single readings can be large or run the other way
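Reporter virus HCVcc-Cre (~0.5 moi) infects cells exposed to compound; seeding density 1,000 cells/well with 4 h settling beforehand. Luminescence, 15 sec read, taken 44 h post-infection following a 15 min RT substrate incubation.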
FMDV antiviral – antivirals against foot and mouth disease virus; FMDV antiviral cell-based qHTS; Potency, µM (titrated, usually from 57.9 µM), actives largely listed as inhibitors; 410,000 tested, 1.2% active; calls by dose curve; tested in HEK293T cells; also: read-out not given here; nearly all actives have a fitted effect of over 45% in size
LASV entry inh – blocks Lassa virus binding to or entry into cells. Lassa virus pseudotype entry inhibition, cell reporter. Potency, µM (series often up to 37.9 µM), actives largely listed as inhibitors. 300,000 tested, 1.2% active. AID 540256; calls by dose curve; tested in HEK293 cells; also: nearly all actives have a fitted effect of over 50% in size
Cycloheximide cs – counter-screen for Shiga toxin inhibitors: cycloheximide protein synthesis inhibition; 300,000 tested, 12% active; cell reporter, cycloheximide protein synthesis inhibition counterscreen; max response, %; in the data active = max response mostly above about 13%, no sharp cut-off; inactive = mostly below about 14%; also: read at 38.3 µM for the half of the compounds with a filed dose
MARV entry inh – inhibitors of Marburg virus binding or cell entry | Marburg virus pseudotyped entry inhibition, cell reporter | Potency, µM (titrated, usually from 37.8 µM), hits mostly inhibitors | 300,000 tested, 1.8% active; calls by dose curve; tested in HEK293 cells
Shiga toxin inh – blocks Shiga toxin action in Vero cells; 290,000 tested, 9.2% active; AID 2315; Vero cells, Shiga toxin protein synthesis inhibition reporter; inhibition, % at 38.7 µM; in the data active = inhibition mostly above about 28%, no sharp cut-off; inactive = mostly below about 43%
Hits are given with their value; n = inactive; u = inconclusive; x = no result shown.

SMILES | HCV inhibitor | FMDV antiviral | LASV entry inh | Cycloheximide cs | MARV entry inh | Shiga toxin inh
CC(c1ccccc1)N1CCn2c(nc3cc(NC(=O)c4cccs4)ccc32)C1 (stereo not drawn) | 10µM | x | n | 21 | n | n
CC1CC(C)CN(S(=O)(=O)c2ccc(C(=O)Nc3nnc(-c4cccs4)o3)cc2)C1 (stereo not drawn) | u | n | u | n | 7.9µM | n
c1ccc(CSc2nnc(NC3=NCCCCC3)s2)cc1 | n | n | n | 44 | n | 102
CCNC(=S)Nc1cc(C)ccn1 | n | n | u | n | n | 29.0
CCOC(=O)C1=C(C)N=C2SC(C(=O)OC)=CC(=O)N2C1c1ccc(OC)cc1 (stereo not drawn) | n | 14µM | x | n | n | n
C(=N\N=C\c1ccccc1)/c1ccccc1 | n | n | x | 55.2 | n | 132.3
CN(CC(=O)Nc1ccc(F)c(F)c1)S(=O)(=O)c1cccs1 | n | n | n | n | n | n
O=C(CCc1ccccc1)NC1CC(=O)N(c2cccc(F)c2)C1 (stereo not drawn) | x | n | n | x | x | x
CC(=O)OCCCNc1cc(Sc2ccc(C)cc2)c2nonc2c1[N+](=O)[O-] | n | u | u | n | u | n
O=C(Nc1ccc(N2CCOCC2)cc1)Nc1ccc2nc(-c3ccco3)c(-c3ccco3)nc2c1 | 6.3µM | n | n | n | u | n
COc1ccc(C(=O)C2CCCN(Cc3cc(Cl)ccc3O)C2)c(OC)c1 (stereo not drawn) | 11µM | u | u | n | u | n
CCn1c(=O)c2sccc2n2c(CCCC(=O)NC3CCN(Cc4ccccc4)CC3)nnc12 | n | n | x | n | x | n
Cc1[nH]c2ccccc2c1-c1nc2ccccc2[nH]c1=O | n | n | u | n | n | 64
CCOC(=O)c1cc(NC(=O)CN2CCCC2)cc(C(=O)OCC)c1 | n | n | n | n | u | n
NC(=O)c1ccsc1NC(=O)COC(=O)C1CC2CCCC(C1)C2=O (stereo not drawn) | n | n | u | 14.0 | n | n
O=C(Oc1ccc2cccc(OC(=O)N3CCOCC3)c2c1)N1CCOCC1 | n | n | n | n | n | n
COc1ccc(C(=O)N/N=C/c2ccccc2OC(=O)c2ccccc2)cc1 | u | n | u | 33 | 13µM | 41
C=C1C[C@H](OC(=O)C(C)(O)CCl)C2C(=C)C(=O)O[C@@H]2C2C1C[C@H](O)[C@]2(O)CCl (stereo partly drawn) | x | n | x | x | x | x
O=C1CCN(C2CCN(Cc3nc(Cc4ccccc4F)no3)CC2)CCN1 | n | n | n | n | n | n
NNC(=O)c1ccc(COc2cccc3cccnc23)cc1 | n | n | n | 32 | n | n
CC(=O)Nc1ccc(C(=O)Nc2cc(C)on2)cc1 | n | n | n | 32.3 | n | 43.8
CCn1c(SCC(=O)Nc2ccccc2C)nc2nc3c(cc2c1=O)COC(C)(C)C3 | 10µM | n | x | n | x | n
CCOc1cc(/C=C2\NC(=S)N(c3c(C)n(C)n(-c4ccccc4)c3=O)C2=O)ccc1O | n | n | n | n | n | n
CN(Cc1ccccc1)C(=O)c1ccc(NC(=O)Cc2ccc(NC(=O)C3CCCN(S(=O)(=O)c4cccc([N+](=O)[O-])c4)C3)cc2)cc1 (stereo not drawn) | 12.6µM | n | x | x | x | x
CCOc1cc(OCC)cc(C(=O)O)c1 | n | n | n | n | n | n
SMILES | HCV inhibitor | FMDV antiviral | LASV entry inh | Cycloheximide cs | MARV entry inh | Shiga toxin inh
O=C(c1cc(-c2cccs2)on1)N1CCc2ccccc2C1 | n | n | n | n | n | 47
CC(=O)C1=C(O)C(=O)N(c2ccc(S(N)(=O)=O)cc2)C1c1cccc([N+](=O)[O-])c1 (stereo not drawn) | n | n | x | n | x | n
CCCCNC(=O)Nc1ccc([C@@](O)(C(=O)OCC)C(F)(F)F)cc1 | x | x | x | x | n | x
C/C(=N\NC(=O)c1ccccc1)c1c(O)n(Cc2ccccc2)c(=O)[nH]c1=O | n | n | n | 51.6 | u | 101.1
Cc1ccc(C(=O)Nc2ccc(N3CCCCC3)cc2)cc1 | x | n | x | x | x | x
O=c1[nH]c(=O)n(-c2cc(Br)c(O)c(Br)c2)cc1Br | n | n | x | n | x | x
COc1ccc(/C=N/N=C2/NC(=O)CC(C(=O)O)S2)cc1 (stereo not drawn) | n | n | n | n | u | n
O=C(CCCSc1nc2ccccc2s1)NC1=NCCS1 | n | n | n | 17.8 | u | n
Cc1cccc(C)c1OCc1cc(C(=O)N2CCCC2c2nonc2C)no1 (stereo not drawn) | u | n | u | n | u | n
O=S(=O)(c1ccc(SCCOc2ccc(F)cc2)nc1)N1CCCC1 | 16µM | u | x | x | x | x
O=C(CC(NS(=O)(=O)c1ccc(Cl)cc1)c1ccco1)NCc1ccco1 (stereo not drawn) | n | n | n | n | u | n
Cc1cc(C(=O)N2CCc3c([nH]c4ccccc34)C2c2cccc(Cl)c2)nn1C (stereo not drawn) | u | n | x | 45 | x | 50
Cc1ccc(Nc2nc(NCCO)nc(N3CCCC3)n2)cc1 | x | n | x | x | x | x
CCCCOc1ccc(OCCNS(=O)(=O)N(C)C)cc1 | n | x | n | 20.5 | n | n
N#CC1=C(N)OC2=C(CC/C2=C\c2ccccc2)C1c1ccccc1 (stereo not drawn) | n | 18µM | n | n | u | n
CCOC(=O)c1ccc(N2C(=O)c3n[nH]c(-c4ccco4)c3C2c2ccccc2OC)cc1 (stereo not drawn) | x | 22.4µM | u | x | u | x
COCCn1c(C)cc(O)c(C(c2ccccc2)N2CCN(C)CC2)c1=O (stereo not drawn) | x | n | n | x | x | x
O=C(CN1CCc2ccccc2C1)Nc1ccccc1Cl | n | n | x | n | x | n
Cc1ccc(CNc2ccc(Cl)cc2[N+](=O)[O-])cc1 | n | n | n | 48.0 | n | 72.2
COc1cc2c(=O)n(CC3CCCO3)c(=O)n(CC(=O)Nc3cccc(Cl)c3)c2cc1OC (stereo not drawn) | n | n | n | n | n | n
CCCN1CCN(CCCNC(=O)c2cc3c(s2)-c2c(C)cccc2OC3)CC1 | 2.51µM | n | x | n | u | n
C/C(CC(=O)Nc1ccc(N(C)C)cc1)=N\NC(=O)c1ccccn1 | n | n | n | 33 | u | 98
COC(=O)C1=CN(c2ccc(OC)cc2OC)C(N)=C(C#N)C1c1ccc(OC)cc1 (stereo not drawn) | x | n | x | x | x | x
c1ccc(-c2nnc(SCCC3OCCCO3)o2)cc1 | n | n | u | 42.6 | n | 104.1
N#CCCSc1ncnc2c1oc1ccccc12 | u | n | n | n | n | n
SMILES | HCV inhibitor | FMDV antiviral | LASV entry inh | Cycloheximide cs | MARV entry inh | Shiga toxin inh
S=C(c1ccc(-c2ccc(Br)cc2)o1)N1CCCCC1 | n | n | n | n | n | n
CN1CCC(=O)N([C@H](CN=[N+]=[N-])c2ccccc2)CC1 | n | n | x | 23 | x | 20
CCn1c(=N)n(CC(=O)c2ccc(Cl)c(Cl)c2)c2ccccc21 | u | n | u | 40.4 | u | 74.2
COc1ccc2c(C)cc(=O)oc2c1OCC(O)CN1CCOCC1 (stereo not drawn) | x | n | x | x | x | x
Cn1c(-c2ccccc2)cnc1N | n | n | n | 29 | n | n
COc1ccccc1OCC(=O)N/N=C1\CCCCc2ccccc21 | n | n | u | 17 | n | n
CCOc1ccc(-n2c(SCC(=O)Nc3cc(C)on3)nc3c([nH]c4ccccc43)c2=O)cc1 | 22.4µM | n | n | n | x | n
O=C(OCc1ccccc1)N1CCc2ccccc21 | n | n | u | 43 | u | 82
Cc1ccc(NC(=O)CSc2nnc(C3CC3)n2CC2CCCO2)c(C)c1 (stereo not drawn) | n | n | n | n | n | n
O=C(COc1ncnc2ccccc12)NCCc1ccc(F)cc1 | n | n | n | n | u | n
COc1ccc(NC(=O)CN(C)C(=O)c2cn(-c3ccccc3)nc2-c2ccc(F)cc2)cc1 | 11.2µM | n | x | x | x | x

Screens as filed in PubChem.
